Reference: PubChem BioAssay (Tox21)
Results filed as inconclusive are left out. Where a call stands in place of a potency, no number is given. Active and inactive are the calls of the source. Calls follow the shape of the dose curve; as a rule, active = well fitted curve in the direction sought with a large enough effect in the repeat runs; inconclusive = weak or mixed curves; inactive = no such curve, though single readings can be large; an effect the other way counts as inactive or inconclusive.

test system: not listed separately; assay: qHTS assay for identifying genotoxic compounds that show differential cytotoxicity against isogenic chicken DT40 cell lines with known DNA damage response pathways - Rad54/Ku70 mutant cell line (AID 743015); conditions: DT40 Rad54/Ku70 mutant viability, CellTiter-Glo, 40 h; series mostly up to 66.8 µM; also: nearly all actives have a fitted effect of over 60% in size; also: potency is read from the fitted curve at half-maximal effect

Row | SMILES | Potency
1 | CC1=CCC(O)(C(C)C)CC1 (stereo unspecified) | inactive
2 | CCN(C=O)CC | inactive
3 | C=CCOCC(O)CO (stereo unspecified) | inactive
4 | CN(C)CCN(C)CCN(C)C | inactive
5 | O=Cc1cccc(Br)c1 | inactive
6 | O=S(=O)(O)c1cccc2c(S(=O)(=O)O)cccc12 | inactive
7 | c1ccc(Cc2ccccc2)cc1 | inactive
8 | CCCO[Si](OCCC)(OCCC)OCCC | inactive
9 | COc1ccc2cc1Oc1cc3c(cc1OC)CC[N+](C)(C)[C@H]3Cc1ccc(cc1)Oc1c(OC)c(OC)cc3c1[C@@H](C2)[N+](C)(C)CC3 | inactive
10 | CC/C=C\CCOC(C)OCC (stereo unspecified) | inactive
11 | C[N+]12CCC(CC1)C(OC(=O)C(O)(c1ccccc1)c1ccccc1)C2 (stereo unspecified) | inactive
12 | CC(C(=O)O)c1cccc(Oc2ccccc2)c1 (stereo unspecified) | inactive
13 | O=C(CO)[C@@H](O)[C@H](O)[C@@H](O)CO | inactive
14 | CN1C(C)(C)CC(O)CC1(C)C | inactive
15 | [Ca+2] | inactive
16 | CCN[C@@H]1C[C@H](N)[C@@H](OC2OC(CN)=CCC2N)[C@H](O)[C@H]1O[C@H]1OC[C@](C)(O)[C@H](NC)[C@H]1O (stereo partly specified) | inactive
17 | FB(F)F | inactive
18 | C[C@H]1C[C@H]2[C@@H]3CCC4=CC(=O)C=C[C@]4(C)[C@H]3C(=O)C[C@]2(C)[C@@]1(O)C(=O)CO | inactive
19 | CC(=O)Nc1ccc(OCC(O)CNC(C)C)cc1 (stereo unspecified) | inactive
20 | CN1[C@@H]2CC[C@H]1CC(OC(=O)C(O)c1ccccc1)C2 (stereo partly specified) | inactive
21 | CC(C)(C#N)Nc1nc(Cl)nc(NC2CC2)n1 | inactive
22 | CC(C)C[C@@H](N)C(=O)O | inactive
23 | CCN1CCOCC1 | inactive
24 | CC1=NS(=O)(=O)c2cc(Cl)ccc2N1 | inactive
25 | CC(=O)C1CCCCC1=O (stereo unspecified) | inactive
26 | C[N+]1(CC2COC(c3ccccc3)(c3ccccc3)O2)CCCCC1 (stereo unspecified) | 26.6 µM (active)

test system: not listed separately; assay: qHTS assay to identify small molecule antagonists of the androgen receptor (AR) signaling pathway - cell viability counter screen (AID 743033; also: nearly all actives have a fitted effect of over 45% in size); conditions: AR-bla HEK293 viability, CellTiter-Glo luminescence, 16 h; series mostly up to 58.5 µM

Row | SMILES | outcome
27 | O=C(c1ccccc1)C1(O)CCCCC1 | inactive
28 | CC1=CCC(O)(C(C)C)CC1 (stereo unspecified) | inactive
29 | CCN(C=O)CC | inactive
30 | C=CCOCC(O)CO (stereo unspecified) | inactive
31 | CN(C)CCN(C)CCN(C)C | inactive
32 | O=Cc1cccc(Br)c1 | inactive
33 | CCCO[Si](OCCC)(OCCC)OCCC | inactive
34 | O=C(c1ccccc1O)c1ccccc1O | inactive
35 | COc1ccc2cc1Oc1cc3c(cc1OC)CC[N+](C)(C)[C@H]3Cc1ccc(cc1)Oc1c(OC)c(OC)cc3c1[C@@H](C2)[N+](C)(C)CC3 | inactive
36 | CC/C=C\CCOC(C)OCC (stereo unspecified) | inactive
37 | CC(C(=O)O)c1cccc(Oc2ccccc2)c1 (stereo unspecified) | inactive
38 | O=C(CO)[C@@H](O)[C@H](O)[C@@H](O)CO | inactive
39 | CCC1C(=O)OCC1Cc1cncn1C (stereo unspecified) | inactive
40 | CN1C(C)(C)CC(O)CC1(C)C | inactive
41 | CC(=O)OCC(=O)[C@@]1(O)[C@H](C)C[C@H]2[C@@H]3CCC4=CC(=O)C=C[C@]4(C)[C@@]3(F)[C@@H](O)C[C@@]21C | inactive
42 | [Ca+2] | inactive

Row | SMILES | outcome
43 | CCN[C@@H]1C[C@H](N)[C@@H](OC2OC(CN)=CCC2N)[C@H](O)[C@H]1O[C@H]1OC[C@](C)(O)[C@H](NC)[C@H]1O (stereo partly specified) | inactive
44 | C=COCC1CCC(COC=C)CC1 (stereo unspecified) | inactive
45 | FB(F)F | inactive
46 | C[C@H]1C[C@H]2[C@@H]3CCC4=CC(=O)C=C[C@]4(C)[C@H]3C(=O)C[C@]2(C)[C@@]1(O)C(=O)CO | inactive
47 | O=S(=O)(O)c1cccc(S(=O)(=O)O)c1 | inactive
48 | CC(=O)Nc1ccc(OCC(O)CNC(C)C)cc1 (stereo unspecified) | inactive
49 | CN1[C@@H]2CC[C@H]1CC(OC(=O)C(O)c1ccccc1)C2 (stereo partly specified) | inactive
50 | Cc1nc2ccc(CN(C)c3ccc(C(=O)N[C@@H](CCC(=O)O)C(=O)O)s3)cc2c(=O)[nH]1 | inactive
51 | CNC(=O)Nc1ccc(Cl)c(Cl)c1 | inactive
52 | CC(N)C12CC3CC(CC(C3)C1)C2 (stereo unspecified) | inactive
53 | CC(C)C[C@@H](N)C(=O)O | inactive
54 | CCN1CCOCC1 | inactive
55 | CC1=NS(=O)(=O)c2cc(Cl)ccc2N1 | inactive
56 | CC(=O)C1CCCCC1=O (stereo unspecified) | inactive
57 | C[N+]1(CC2COC(c3ccccc3)(c3ccccc3)O2)CCCCC1 (stereo unspecified) | inactive

biological target: Androgen receptor (Homo sapiens) (UniProt P10275); assay: qHTS assay to identify small molecule agonists of the androgen receptor (AR) signaling pathway using the MDA cell line (AID 743040; also: nearly all actives have a fitted effect of over 20% in size); conditions: MDA-kb2 AR-luc cells, MMTV luciferase, 16 h; series mostly up to 70.3 µM
Sequence (P10275 whole entry, looked up): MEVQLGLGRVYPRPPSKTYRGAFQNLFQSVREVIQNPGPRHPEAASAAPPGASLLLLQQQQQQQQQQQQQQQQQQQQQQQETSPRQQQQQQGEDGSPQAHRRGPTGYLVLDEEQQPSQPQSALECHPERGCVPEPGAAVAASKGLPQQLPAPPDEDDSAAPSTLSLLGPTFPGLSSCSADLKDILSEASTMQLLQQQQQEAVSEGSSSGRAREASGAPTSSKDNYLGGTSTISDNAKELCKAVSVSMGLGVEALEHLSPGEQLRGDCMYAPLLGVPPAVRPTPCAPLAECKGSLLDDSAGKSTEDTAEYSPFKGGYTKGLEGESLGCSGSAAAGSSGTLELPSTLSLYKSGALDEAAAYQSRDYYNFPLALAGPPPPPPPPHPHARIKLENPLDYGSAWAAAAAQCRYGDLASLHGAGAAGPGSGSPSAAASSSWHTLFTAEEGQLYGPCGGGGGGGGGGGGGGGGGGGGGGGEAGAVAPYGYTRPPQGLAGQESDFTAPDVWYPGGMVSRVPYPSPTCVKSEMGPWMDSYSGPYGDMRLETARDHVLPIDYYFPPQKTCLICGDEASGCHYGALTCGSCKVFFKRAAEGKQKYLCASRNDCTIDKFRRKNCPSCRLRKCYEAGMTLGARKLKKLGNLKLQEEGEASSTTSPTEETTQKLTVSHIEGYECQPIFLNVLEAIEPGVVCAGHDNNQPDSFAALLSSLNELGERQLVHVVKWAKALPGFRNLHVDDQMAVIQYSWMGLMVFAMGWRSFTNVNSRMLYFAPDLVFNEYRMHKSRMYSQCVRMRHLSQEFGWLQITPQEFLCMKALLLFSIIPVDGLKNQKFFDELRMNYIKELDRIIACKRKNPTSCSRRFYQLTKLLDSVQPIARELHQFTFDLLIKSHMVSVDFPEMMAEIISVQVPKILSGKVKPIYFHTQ
In short: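 Luciferase read-out, ONE-Glo, 30 min RT. Cells: MDA-kb2 AR-luc, MMTV promoter with AR and GR response elements. Compound exposure 16 h, 37C, 0% CO2, after 5 h pre-incubation. qHTS agonist mode.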

Row | SMILES | Potency
58 | O=C(c1ccccc1O)c1ccccc1O | inactive
59 | O=S(=O)(O)c1cccc(S(=O)(=O)O)c1 | inactive
60 | Cc1nc2ccc(CN(C)c3ccc(C(=O)N[C@@H](CCC(=O)O)C(=O)O)s3)cc2c(=O)[nH]1 | inactive
61 | CNC(=O)Nc1ccc(Cl)c(Cl)c1 | inactive

test system: not listed separately; assay: qHTS assay to identify small molecule antagonists of the androgen receptor (AR) signaling pathway using the MDA cell line - cell viability counter screen (AID 743041; also: nearly all actives have a fitted effect of over 45% in size); conditions: MDA-kb2 viability, CellTiter-Fluor, 16 h, cells co-treated with R1881 androgen agonist; series mostly up to 70.3 µM
In short: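 Cytotoxicity counter screen: MDA-kb2 AR-luc cells, compound + R1881, 16 h, 37C, 0% CO2; CellTiter-Fluor added at 15.5 h, fluorescence read after 30 min.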

Row | SMILES | Potency
62 | O=C(c1ccccc1)C1(O)CCCCC1 | inactive
63 | CC1=CCC(O)(C(C)C)CC1 (stereo unspecified) | inactive
64 | CCN(C=O)CC | inactive
65 | C=CCOCC(O)CO (stereo unspecified) | inactive
66 | CN(C)CCN(C)CCN(C)C | inactive
67 | O=Cc1cccc(Br)c1 | inactive
68 | O=S(=O)(O)c1cccc2c(S(=O)(=O)O)cccc12 | inactive
69 | c1ccc(Cc2ccccc2)cc1 | inactive
70 | CCCO[Si](OCCC)(OCCC)OCCC | inactive
71 | O=C(c1ccccc1O)c1ccccc1O | inactive
72 | COc1ccc2cc1Oc1cc3c(cc1OC)CC[N+](C)(C)[C@H]3Cc1ccc(cc1)Oc1c(OC)c(OC)cc3c1[C@@H](C2)[N+](C)(C)CC3 | inactive
73 | CC/C=C\CCOC(C)OCC (stereo unspecified) | inactive
74 | C[N+]12CCC(CC1)C(OC(=O)C(O)(c1ccccc1)c1ccccc1)C2 (stereo unspecified) | inactive
75 | CC(C(=O)O)c1cccc(Oc2ccccc2)c1 (stereo unspecified) | inactive
76 | O=C(CO)[C@@H](O)[C@H](O)[C@@H](O)CO | inactive
77 | CCC1C(=O)OCC1Cc1cncn1C (stereo unspecified) | inactive
78 | CN1C(C)(C)CC(O)CC1(C)C | inactive
79 | CC(=O)OCC(=O)[C@@]1(O)[C@H](C)C[C@H]2[C@@H]3CCC4=CC(=O)C=C[C@]4(C)[C@@]3(F)[C@@H](O)C[C@@]21C | inactive

Row | SMILES | Potency
80 | [Ca+2] | inactive
81 | CCN[C@@H]1C[C@H](N)[C@@H](OC2OC(CN)=CCC2N)[C@H](O)[C@H]1O[C@H]1OC[C@](C)(O)[C@H](NC)[C@H]1O (stereo partly specified) | inactive
82 | C=COCC1CCC(COC=C)CC1 (stereo unspecified) | inactive
83 | FB(F)F | inactive
84 | C[C@H]1C[C@H]2[C@@H]3CCC4=CC(=O)C=C[C@]4(C)[C@H]3C(=O)C[C@]2(C)[C@@]1(O)C(=O)CO | inactive
85 | O=S(=O)(O)c1cccc(S(=O)(=O)O)c1 | inactive
86 | CC(=O)Nc1ccc(OCC(O)CNC(C)C)cc1 (stereo unspecified) | inactive
87 | CN1[C@@H]2CC[C@H]1CC(OC(=O)C(O)c1ccccc1)C2 (stereo partly specified) | inactive
88 | CC(C)(C#N)Nc1nc(Cl)nc(NC2CC2)n1 | inactive
89 | Cc1nc2ccc(CN(C)c3ccc(C(=O)N[C@@H](CCC(=O)O)C(=O)O)s3)cc2c(=O)[nH]1 | inactive
90 | CNC(=O)Nc1ccc(Cl)c(Cl)c1 | inactive
91 | CC(N)C12CC3CC(CC(C3)C1)C2 (stereo unspecified) | inactive
92 | CC(C)C[C@@H](N)C(=O)O | inactive
93 | CCN1CCOCC1 | inactive
94 | CC1=NS(=O)(=O)c2cc(Cl)ccc2N1 | inactive
95 | CC(=O)C1CCCCC1=O (stereo unspecified) | inactive
96 | C[N+]1(CC2COC(c3ccccc3)(c3ccccc3)O2)CCCCC1 (stereo unspecified) | inactive
